From the supplement of paper PMC12636033
± gives the standard deviation of the averaged measurements. Over roughly 33,000 sequences, “E-score (rank enrichment, -0.5 to 0.5)” has its median near -0.0028; the highest 2% begin near 0.23. The list comes from a sample in which the highest values are over-represented; it also holds similar and randomly drawn sequences.

system: 2Sb-muMax20 (muMax20 with two 1,3-bis(methyl)benzene Cys staples, A13C/A17C and Q88C/A92C, C-terminal Lys); experiment: PBM 8-mer E-score (E-score (rank enrichment, -0.5 to 0.5)); higher = stronger preferential binding
Experimental: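 Protein binding microarray (universal PBM chip covering all 10-mers in fixed probe flanks) with chemically synthesized human Max(13-93) bHLH-LZ analogs (not full-length Max) bearing noncanonical residues (hArg, Tha, Aib, Nle at 65) and aromatic Cys staples. Read-out per 8-mer (and its reverse complement): E-score (rank-based enrichment, -0.5 to 0.5) and Z-score of median probe intensity.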

| Sequence | PBM 8-mer E-score |
| --- | --- |
| AGCAGTTC | 0.00143 ± 0.078 |
| GTGTATTA | 0.244 ± 0.061 |
| ACGTGGCT | 0.291 ± 0.048 |
| ATGAAATC | 0.137 ± 0.039 |
| CGGTCACG | -0.188 ± 0.076 |
| AAGGTATT | 0.0792 ± 0.027 |
| CAGTATAC | 0.0863 ± 0.1 |
| TGGGGGAA | 0.0145 ± 0.015 |
| CAACCCCG | -0.0958 ± 0.017 |
| CTCGCGAA | -0.117 ± 0.028 |
| CCTTATTC | -0.00564 ± 0.062 |
| GTAGTGAA | 0.206 ± 0.042 |
| GCCCATAA | 0.0149 ± 0.062 |
| GACATAGA | -0.0561 ± 0.027 |
| AACGTGGT | 0.224 ± 0.05 |
| ACACAACG | 0.0437 ± 0.0021 |
| GGATCTTA | -0.014 ± 0.071 |
| ACTCTGTC | -0.111 ± 0.023 |
| GGGCGACC | -0.0448 ± 0.029 |
| ATCAAACG | -0.0315 ± 0.075 |
| ACGTAGAA | -0.00421 ± 0.0043 |
| ATCAATTA | 0.27 ± 0.01 |
| ATTGTATA | 0.273 ± 0.017 |
| ATTAATAC | 0.241 ± 0.012 |
| ACGTCTTA | -0.193 ± 0.025 |

| Sequence | PBM 8-mer E-score |
| --- | --- |
| AAACTTGA | 0.163 ± 0.048 |
| ATGCTAGC | 0.17 ± 0.0032 |
| CTATTTAA | -0.0132 ± 0.0071 |
| AGGGGTTG | 0.266 ± 0.068 |
| ACAATACA | 0.0315 ± 0.045 |
| AACATACA | 0.153 ± 0.061 |
| ACCCTCCT | -0.0718 ± 0.019 |
| ATGAGGGG | 0.267 ± 0.0094 |
| CAAATACC | 0.0305 ± 0.029 |
| CATTGGGG | 0.255 ± 0.038 |
| CTATGGTC | -0.0714 ± 0.011 |
| AACCGTAT | -0.0505 ± 0.036 |
| ACATGAAA | 0.0717 ± 0.024 |
| CAACCCCC | -0.167 ± 0.046 |
| AAAGATAA | 0.124 ± 0.033 |
| CCTGTTAG | -0.0682 ± 0.013 |
| CGTTTCTC | -0.0396 ± 0.11 |
| CCTGGTTA | -0.0217 ± 0.078 |
| ACACCGTA | 0.0971 ± 0.049 |
| CTCGAGCC | 0.0235 ± 0.047 |
| CGAAGCAA | -0.0083 ± 0.02 |
| AACATTAA | 0.0201 ± 0.011 |
| CTGTATTA | -0.0311 ± 0.058 |
| ATAATTTG | 0.132 ± 0.036 |
| CCAACAGC | -0.068 ± 0.0017 |

| Sequence | PBM 8-mer E-score |
| --- | --- |
| ACGGCAGC | -0.302 ± 0.045 |
| AGTTGTAG | 0.0711 ± 0.018 |
| AATATATC | 0.19 ± 0.013 |
| TTACTAAA | 0.035 ± 0.037 |
| GATTAATC | -0.0411 ± 0.03 |
| GATACAAC | 0.0906 ± 0.034 |
| AAAAGCTA | 0.236 ± 0.025 |
| GCATAATA | 0.195 ± 0.083 |
| CCACATCC | 0.00851 ± 0.069 |
| CCTACAAG | -0.0983 ± 0.063 |
| AATGCGTA | 0.192 ± 0.017 |
| ATAGCAAG | 0.157 ± 0.0043 |
| TCACGAGA | -0.0563 ± 0.015 |
| GCCCTCAA | 0.0476 ± 0.024 |
| ACACCCCA | 0.224 ± 0.036 |
| CCCAATTC | 0.247 ± 0.0082 |
| ATAATCAT | 0.241 ± 0.044 |
| ATTCGTCG | -0.057 ± 0.028 |
| CCAATTAC | 0.238 ± 0.015 |
| TGTGCACA | -0.0483 ± 0.071 |
| AACCATTG | -0.163 ± 0.044 |
| AATATGTG | 0.139 ± 0.033 |
| TAACGCGA | 0.0123 ± 0.0097 |
| AGCATTAC | -0.0652 ± 0.011 |
| GCAAATCA | -0.0255 ± 0.056 |

| Sequence | PBM 8-mer E-score |
| --- | --- |
| TGCTAGCA | 0.245 ± 0.069 |
| CAGGAGAA | 0.107 ± 0.037 |
| ATGAACTC | -0.04627 ± 0.0002 |
| AGCCATAA | 0.0405 ± 0.0087 |
| TTATGAAA | -0.0227 ± 0.036 |
| GACTTTCC | -0.0524 ± 0.043 |
| CTATAGCC | 0.0346 ± 0.087 |
| ATTACGAA | -0.000195 ± 0.03 |
| AGGCACAG | -0.103 ± 0.026 |
| TGTTTCAA | 0.13 ± 0.063 |
| CGTCCACC | -0.0444 ± 0.07 |
| GCGGAAGA | -0.0695 ± 0.055 |
| GAGTTAAC | 0.0742 ± 0.055 |
| AATACTCA | 0.102 ± 0.013 |
| AGGGGCTG | 0.252 ± 0.036 |
| GATATGAA | 0.103 ± 0.013 |
| AACATGTT | 0.122 ± 0.0036 |
| AACAATTA | 0.2791 ± 0.0017 |
| ATCGTAAG | 0.0321 ± 0.021 |
| GCAGGTGA | -0.000525 ± 0.049 |
| CACACCTA | 0.251 ± 0.023 |
| ACCAATTC | -0.0487 ± 0.032 |
| ATATCCTA | 0.0634 ± 0.0093 |
| TGCATTAA | 0.267 ± 0.01 |
| ACACCGGG | -0.119 ± 0.096 |

| Sequence | PBM 8-mer E-score |
| --- | --- |
| CCTCACTA | 0.127 ± 0.035 |
| ATTATAAG | 0.205 ± 0.057 |
| ACTTCACA | 0.0282 ± 0.023 |
| GCATGCGA | 0.266 ± 0.042 |
| CGCCACGC | -0.118 ± 0.0025 |
| CCATGCGA | 0.0911 ± 0.01 |
| CACGAATA | 0.0625 ± 0.022 |
| GGACACAC | -0.0301 ± 0.051 |
| CCAACGAA | -0.0751 ± 0.0019 |
| ACGACTAC | -0.086 ± 0.0098 |
| GGAATTCC | -0.26 ± 0.055 |
| AAAAATAT | 0.16 ± 0.01 |
| AAATCCGA | 0.0186 ± 0.034 |
| ACTGGGTG | 0.00505 ± 0.024 |
| AGCATTAA | 0.245 ± 0.037 |
| AAACACGA | 0.14 ± 0.053 |
| CAAGCGCA | 0.27 ± 0.03 |
| TATCCCCA | 0.282 ± 0.018 |
| ACTGCATG | 0.0264 ± 0.067 |
| AGTAATAG | 0.255 ± 0.043 |
| CGTTTAAC | 0.0567 ± 0.0093 |
| ACTTTATA | 0.232 ± 0.077 |
| TCGCCCAA | -0.0719 ± 0.021 |
| ACATGTCG | 0.166 ± 0.058 |
| CGATAGAA | 0.0743 ± 0.02 |

| Sequence | PBM 8-mer E-score |
| --- | --- |
| ACGTGCAT | 0.199 ± 0.0073 |
| CTTCTTGC | -0.076 ± 0.029 |
| AGGGGGTG | -0.116 ± 0.099 |
| TGGGGAAA | 0.314 ± 0.049 |
| ACGTGTAC | 0.147 ± 0.019 |
| AGCTTAGC | -0.123 ± 0.011 |
| ACCCCTCG | 0.0393 ± 0.084 |
| ATAAATAG | 0.111 ± 0.04 |
| AGACAAAA | -0.00983 ± 0.042 |
| ATATCACA | 0.112 ± 0.039 |
| ACACCCAC | 0.2 ± 0.028 |
| CGTGGGTA | 0.00707 ± 0.0098 |
| AAACATAC | 0.199 ± 0.015 |
| CCCAATTA | 0.221 ± 0.021 |
| CAGCCCAA | 0.0925 ± 0.0081 |
| TAAGGCTA | 0.0712 ± 0.066 |
| AGGCCACT | 0.129 ± 0.0082 |
| AATTAATG | 0.239 ± 0.033 |
| GTGTTAAC | -0.018 ± 0.016 |
| GCCCACCC | 0.359 ± 0.045 |
| AATAAGTA | 0.285 ± 0.0052 |
| TCACCCAA | 0.154 ± 0.032 |
| TGACCCCA | 0.111 ± 0.032 |
| CTGTAGAA | 0.0722 ± 0.0078 |
| CTAGTAAA | 0.11 ± 0.069 |

| Sequence | PBM 8-mer E-score |
| --- | --- |
| AATCCCCT | 0.2795 ± 0.0021 |
| ATGCGAGG | 0.2342 ± 0.0017 |
| AACCACGG | -0.276 ± 0.0092 |
| AGTATACA | 0.135 ± 0.025 |
| GGGTCTTA | 0.104 ± 0.061 |
| AATTGTAG | 0.0147 ± 0.034 |
| CTGTTAAC | 0.105 ± 0.041 |
| AATTTTCC | 0.085 ± 0.0046 |
| CCCAACTA | 0.242 ± 0.0045 |
| CAACTCAG | -0.162 ± 0.038 |
| CCCCTTGA | 0.27 ± 0.0079 |
| GGGGCTAA | 0.0894 ± 0.033 |
| GAGGGGCA | 0.0724 ± 0.043 |
| GTCAATTA | -0.0609 ± 0.042 |
| GAAGTTTA | -0.0783 ± 0.12 |
| ACCCCAAT | 0.344 ± 0.025 |
| CGGACTCA | -0.147 ± 0.028 |
| CCTAAAGC | 0.0284 ± 0.038 |
| AATTATTG | 0.262 ± 0.017 |
| ATATATAA | 0.221 ± 0.099 |
| CTGATATA | 0.0373 ± 0.023 |
| ATGAAAAC | 0.0577 ± 0.019 |
